Bioassay records: PubChem BioAssay, National Center for Advancing Translational Sciences (NCATS)
Vaccinia mCherry: vaccinia inhibition (mCherry reporter). 0.63% of 310,000 active. Potency, µM (top dose mostly 36.5 µM), for the others: at the top dose activity change, negative = inhibition, actives largely listed as inhibitors. Vaccinia virus mCherry reporter infection, fluorescence; calls by dose curve; tested in A549 cells; further: potency means the concentration at half of the fitted maximal effect; on the % scale 0 is the no-effect control and ±100 the full control effect; nearly all actives have a fitted effect of over 35% in size
Vaccinia Venus: inhibitors of vaccinia virus (Venus reporter); Vaccinia virus Venus reporter expression, fluorescence; Potency, µM (series often up to 36.5 µM), for inactives: top-dose activity change, negative = inhibition, actives largely listed as inhibitors; 0.46% of 330,000 active; AID 720580; calls by dose curve; tested in A549 cells; further: potency means the concentration at half of the fitted maximal effect; on the % scale 0 is the no-effect control and ±100 the full control effect; nearly all actives have a fitted effect of over 30% in size
Lassa entry inh: Lassa virus entry inhibition; Lassa virus pseudotype entry inhibition, cell reporter; Potency, µM (series often up to 37.9 µM), without a hit: top-dose activity change, negative = inhibition, usual class: inhibitors; 1.2% of 300,000 active; calls by dose curve; tested in HEK293 cells; further: potency means the concentration at half of the fitted maximal effect; on the % scale 0 is the no-effect control and ±100 the full control effect; nearly all actives have a fitted effect of over 50% in size
CHX counter: affects cycloheximide protein synthesis inhibition readout, counter-screen; max response, %; cell reporter, cycloheximide protein synthesis inhibition counterscreen; 12% of 300,000 active; in the data active means max response mostly above about 13%, no sharp cut-off; inactive means mostly below about 14%; further: read at 38.3 µM for the half of the compounds with a filed dose; 0% is about no effect
Shiga inhibitor: Shiga toxin inhibition; 9.2% of 290,000 active; inhibition, % at 38.7 µM; Vero cells, Shiga toxin protein synthesis inhibition reporter; AID 2315; in the data active means inhibition mostly above about 28%, no sharp cut-off; inactive means mostly below about 43%; further: 0% is about no effect
Marburg entry inh: Marburg virus entry inhibition | Potency, µM (series often up to 37.8 µM), for the others: top-dose activity change, negative = inhibition, usual class: inhibitors | AID 540276 | 1.8% of 300,000 active | Marburg virus pseudotyped entry inhibition, cell reporter; calls by dose curve; tested in HEK293 cells; further: potency means the concentration at half of the fitted maximal effect; on the % scale 0 is the no-effect control and ±100 the full control effect
* = called active by the depositor; i = inactive; ? = inconclusive; / = not tested or not shown; + = active, no number; ! = a repeat was not active; [ ] = remark or other dose. Many of the other results were omitted from the sample, so hits are more common in it than they were.

SMILES | Vaccinia mCherry | Vaccinia Venus | Lassa entry inh | CHX counter | Shiga inhibitor | Marburg entry inh
O=C(C1=C(O)C(=O)N(c2nccs2)C1c1ccccc1)c1cc2ccccc2o1 (stereo not drawn) | -15% | 34% | ? | 44* | 59* | ?
CCOP(=O)(OCC)C(Nc1cccc([N+](=O)[O-])c1)c1ccc(OC)cc1 (stereo not drawn) | -8%[7.34 µM] | -15%[7.34 µM] | -13% | 1 | 6 | -8%[46.1 µM]
O=C(N/N=C/c1c(Cl)cccc1Cl)c1n[nH]c2c1CCCC2 | / | / | ? | 94* | 132* | -43%
Cc1nc2c(-c3ccccc3)c(C)nn2c(N)c1-c1ccccc1 | / | ? | ? | 49* | 29* | ?
COc1ccc(-c2nnc(NC(=O)C(C)C)s2)c(OC)c1 | -11% | 3% | / | 21* | 52 | /
CCOc1cc(CNc2ccc(N3CCOCC3)cc2)cc(Br)c1OCC | -16% | -12% | -30% | -3 | -12 | -13%
Cc1ccc(C(=O)C[n+]2cccc3cccc(O)c32)cc1 | -1% | 3% | / | / | / | /
COc1ccc(NC(=O)NC2CCCc3ccccc32)cc1OC (stereo not drawn) | / | / | / | 33* | 31* | /
CC(/C=N/NC(=O)CSc1nnc(SCc2ccccc2)s1)=C\c1ccco1 | i | -15% | -3% | 14* | 6 | 1%
COc1ccc(C(=O)NCC(=O)OCC(=O)NCCC2=CCCCC2)cc1 | / | / | -5% | -3 | 29 | 28%
CC1(C)CC(=O)C(C=Nc2ccc3c(c2)OCO3)=C(O)C1 | 0% | -6% | -19% | 39* | 81* | 2%
COC(=O)c1sc(-c2ccc(Cl)cc2)cc1NC(=O)CSCC(=O)O | / | / | / | -2 | 1 | /
CCOc1[nH]n(-c2ccccc2)c(=O)c1C=NCc1cccnc1 | / | / | / | 9 | -6 | /
Cc1[nH]c2ccc(OC(F)(F)F)cc2c1CCNCc1cccc([N+](=O)[O-])c1 | ? | -24% | 10% | -2 | -4 | ?
CCC1CCc2sc(C(=O)N3CCCN(C)CC3)cc2C1 (stereo not drawn) | -20% | -6% | -2%[46.1 µM] | 23* | 19 | ?
O=C(NCC1Cc2cccc(-c3cccnc3)c2O1)c1cc(-c2ccccc2)n[nH]1 (stereo not drawn) | i | -16% | / | / | / | /
CC(C)(C)NC(=O)c1ccc2c(c1)CCO2 | / | / | / | -1 | 16 | /
COc1ccccc1/C=C/C(=O)Nc1cccc(S(=O)(=O)NC2=NCCCCC2)c1 | i | -13% | ? | 4 | 38 | 11µM*
c1ccc2c(N3CCNCC3)nsc2c1 | 1% | -3% | ? | 16* | 8 | ?
COc1cc(SC)ccc1C(=O)Nc1c(C)cccc1C | -4% | -13% | 14% | 13* | 15 | ?
Cc1ccc2nc(Cl)c(/C=N/Nc3ccc(C(=O)O)cc3)cc2c1 | / | / | / | 32* | 36 | /
CCCCOc1ccc(-c2ncc(N)cn2)cc1 | / | / | / | 53* | 114* | /
CCCCCCNC(=O)c1ccc(Br)o1 | -14% | -11% | 2% | 33*! | +! | -2%
O=C(COC(=O)c1cnccn1)Nc1ccc2c(c1)OCO2 | / | -11% | 1% | 1 | -3 | 15%
Cc1cc(N/N=C/c2cccc(Br)c2)nc2ccccc12 | -13% | -23% | 13% | 33* | 24* | -15%
SMILES | Vaccinia mCherry | Vaccinia Venus | Lassa entry inh | CHX counter | Shiga inhibitor | Marburg entry inh
CCN(CC)C1=CC(=[N+]2CCCC2)CC(C)(C)C1 | -27% | -14% | ? | -6 | -22 | 1.3µM*
C[C@@H]1CN([C@H](C)CO)C(=O)CCCn2nncc2CO[C@H]1CN(C)S(=O)(=O)c1ccc2c(c1)OCCCO2 | -3% | -15% | / | / | / | /
Cc1ccc(CSc2nnc(SCC(=O)N/N=C/C=C/c3ccccc3[N+](=O)[O-])s2)cc1 | -14% | -6% | ? | 21* | 48* | ?
Cc1ccc(-c2nc(SCC(=O)Nc3cc(S(=O)(=O)N4CCCCC4)ccc3Cl)n[nH]2)cc1 | -23% | -24% | ? | 17* | 3 | 16µM*
Oc1ccc(-c2cccc(-c3ccc(O)cc3)n2)cc1 | -21% | -17% | 1% | 39* | 67* | -11%[46.1 µM]
COc1ccccc1C(=O)NNC(=O)c1ccc(O)cc1 | i | -7% | / | / | / | /
CC(=O)c1cccc(NC(=O)c2ccc(NS(C)(=O)=O)cc2)c1 | / | ? | -1% | 7 | 6 | -10%
COc1cccc(C(=O)N2N=C(c3ccccn3)CC2(O)C(F)(F)F)c1 (stereo not drawn) | / | / | / | 14 | 9 | /
c1ccc(N2CCN(c3ccccc3)C2c2ccncc2)cc1 | i | -8% | 1% | 35 | 22 | -27%
O=C(OCc1cn([C@H]2CN(C(=O)c3cccs3)[C@@H](c3ccc(Cl)cc3)C[C@H]2O)nn1)c1ccccc1 | / | / | 7%[46.1 µM] | / | / | /
Nc1nnnn1/N=C/c1ccc(N2CCCCC2)c([N+](=O)[O-])c1 | i | -9% | 27% | 38* | 63* | ?
CCN1CCN(c2nc3c(S(=O)(=O)c4ccc(C)cc4)nnn3c3ccsc23)CC1 | ? | ? | 18%[46.1 µM] | / | / | /
Cc1nnc(N2CCN(c3ccccc3F)CC2)c2c1nnn2Cc1ccc(F)cc1 | -3% | -12% | 0%[46.1 µM] | / | / | 0%[46.1 µM]
Cc1ccnc(SCc2cc(=O)c(OC(=O)c3cccs3)co2)n1 | ? | -8% | 0%[46.1 µM] | -1 | 18 | ?
COc1ccccc1-c1cc(C(=O)NCc2ccco2)no1 | -21% | -19% | 0% | 37* | 30 | -2%
Cc1ccc(C(=O)COC(=O)c2ccc(-c3cnc4ccccc4n3)cc2)cc1C | -7% | -2% | 4% | 14* | -5 | 28%
COc1ccc(C2=NN(C(N)=S)C(c3ccccc3)C2)cc1 (stereo not drawn) | ? | -6% | -25% | 32* | 51* | -14%[46.1 µM]
CN1C(=O)S/C(=C\c2ccccc2OCc2ccc(C(=O)O)cc2)C1=O | -7% | -2% | 3%[46.1 µM] | -5 | 4 | 11%[46.1 µM]
COc1ccccc1CNC(=O)[C@@H]1CCCN1S(=O)(=O)c1ccc(Cl)cc1 | -21% | -2% | -2%[46.1 µM] | 1 | -2 | -10%[46.1 µM]
Cc1cc2c(cc(C(=O)OC(C)C(=O)NCc3ccc(F)cc3)n2C)o1 (stereo not drawn) | -28% | -19% | 2% | / | / | -33%[46.1 µM]
Cc1ccc([N+](=O)[O-])c(NC2OC(CO)C(O)C2O)c1 (stereo not drawn) | i | -9% | 11% | -4 | 34 | -2%
Cc1cc(C)c2oc(-c3ccc(Cl)c(NC(=O)c4ccc(C#N)cc4F)c3)nc2c1 | / | 2% | 8% | 48* | 39* | 21%
CC12CN3CCN(CC(C3)/C1=N/NC(=O)Nc1ccccc1)C2 | -12% | 8% | 0% | 25* | 37 | ?
O=C(NC1CCCCC1)c1ccc(-c2ccccc2[N+](=O)[O-])o1 | -20% | -9% | -19%[46.1 µM] | 44* | 105* | ?
Cc1c(Cl)cccc1N/C(SCC(=O)N1CCCCCC1)=C(/C#N)c1nc2ccccc2s1 | i | -12% | ? | -2 | -2 | 11µM*
CC(=NCc1cccnc1)C1=C(O)c2ccccc2C1=O | -8% | -13% | 3% | 7 | 8 | -11%[46.1 µM]
COc1ccc(NC(=O)COC(=O)CCC2CCCCC2)cc1 | i | 5% | 2%[46.1 µM] | / | / | -2%[46.1 µM]
COc1cccc(/C=C(/C#N)c2nc3ccccc3[nH]2)c1OC(C)C(=O)O (stereo not drawn) | / | / | / | 26* | 58* | /
COc1ccc(OC)c(CCNC(=O)Cc2ccc(NC(=O)C3=C(C)OCCS3)cc2)c1 | -13% | -16% | / | / | / | /
